Reference: PubChem BioAssay (NCI)
Compounds without any hit were thinned out: in the full panel of roughly 83,000, 20% have a hit.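 Method: cells in 96-well plates; compound added at one concentration; 48 h incubation; percent growth measured; values under 10 scored active.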 Active and inactive are the calls of the source.

Experiments:
Test in all cases: NCI-60 one-dose screen, 48 h (100 = growth as untreated, 0 = no growth, -100 = all killed)
Conditions in all cases: 10 µM unless noted
[1] = system: T-47D breast
[2] = system: BT-549 breast
[3] = system: MDA-MB-435 melanoma
[4] = system: SW-620 colon
[5] = system: MCF7 breast
[6] = system: HCT-116 colon
[7] = system: HCC-2998 colon
[8] = system: KM12 colon

Measured: growth

CCOC(=O)C1=C(C)Nc2nc3ccccc3n2C1c1cccc(Br)c1 (configuration not stated)
inactive: [1] 88.1% | [2] 76.9% | [4] 68.2% | [5] 38.3% | [6] 81.4% | [7] 93.1% | [8] 65.6%
active: [3] 7.44%

COc1ccc(Cn2cc3c(c2-c2cc(OC)c(OC)c(OC)c2)CCCc2cnoc2-3)cc1N
active: [3] -45.3%
inactive: [1] 51.5% | [2] 68.2% | [4] 29.6% | [5] 15.2% | [6] 24.1% | [7] 49% | [8] 26.1%

O=c1[nH]c2cc(Cl)ccc2n1C1CCN(c2ccc3nnc(Cl)n3n2)CC1
inactive: [1] 86.6% | [2] 94.2% | [3] 98.4% | [4] 93.4% | [5] 81.1% | [6] 106% | [7] 100% | [8] 96.5%

N/C(=N\c1nc2c(Cl)cccc2s1)C(Cl)(Cl)Cl
inactive: [1] 42.4% | [2] 111% | [3] 89.1% | [4] 82.5% | [5] 49.3% | [6] 69.7% | [7] 72.9% | [8] 41.5%

CCOC(=O)/C=c1\sc2n(c1=O)C1C(NN=2)N(CC)C(=O)N1CC (configuration not stated)
inactive: [1] 84% | [2] 57.7% | [4] 31.7% | [5] 11% | [6] 28.8% | [7] 77.1% | [8] 36%
active: [3] -17.8%

Cn1c2ccccc2c2c3c(c4c5ccc(Br)cc5oc4c21)C(=O)N(O)C3=O
inactive: [1] 19.5% | [2] 64.9% | [3] 88.5% | [4] 59.3% | [5] 19.2% | [6] 65.7% | [7] 91.8% | [8] 92.4%

CCOC(=O)/C(F)=C/C1CC1C1CCCCC1 (configuration not stated)
inactive: [1] 102% | [2] 124% | [3] 102% | [4] 101% | [5] 92.2% | [6] 97.2% | [7] 107% | [8] 104%

CC(C)SC1=NC(=C(C(=N1)NC2=ClC=CC=C2)C#N)C3=CC=CC=C3
inactive: [1] 55% | [2] 110% | [3] 62.3% | [4] 50.5% | [5] 39.9% | [6] 27.9% | [7] 84.1% | [8] 79.3%

Cc1cc(Cl)cc(NS(=O)(=O)c2ccc(-c3cnc(C4CC4)o3)cc2)c1
inactive: [1] 36.1% | [2] 48% | [4] 28% | [5] 24.9% | [6] 18.4% | [7] 19.8% | [8] 15.4%
active: [3] -23.8%

COc1ccc2c(C3=C(c4c[nH]c5ccccc45)C(=O)N(O)C3=O)coc2c1
inactive: [1] 40.6% | [2] 118% | [3] 107% | [4] 98.6% | [5] 44.5% | [6] 93.1% | [7] 103% | [8] 97.6%

Cc1ccc(C2CC(c3ccc(Nc4nc(NCCO)nc(Nc5ccc(Cl)cc5)n4)cc3)=Nc3c(N)nc(N)nc3N2)cc1 (configuration not stated)
active: [3] -93.1% | [4] -88.9% | [5] -68.4% | [6] -97% | [7] -65.3% | [8] -88%
inactive: [1] 60.1% | [2] 80.7%

Cc1ccc(-c2cc(-c3cccc4ccccc34)n3c(n2)nc2ccccc23)cc1
inactive: [1] 54.1% | [2] 69.1% | [3] 65% | [4] 45.2% | [5] 22.6% | [6] 43.4% | [7] 92% | [8] 78.9%

NS(=O)(=O)c1ccc(Nc2nc(N/N=C/c3ccc(F)cc3)nc(Nc3ccccc3)n2)cc1
inactive: [1] 20.7% | [2] 67.2% | [3] 53.5% | [4] 75.7% | [5] 28.6% | [6] 44.7% | [7] 55.4% | [8] 30.9%

O=C(Nc1cccc(Cl)c1)Nc1nc2ccc([N+](=O)[O-])cc2s1
active: [1] -11.7% | [2] -28.7% | [3] -8.69% | [4] 3.71% | [5] 4.68% | [6] 0.143% | [7] 5.59% | [8] 0.174%

O=C1c2c(c3c4cc(O)ccc4oc3c3[nH]c4ccccc4c23)C(=O)N1O
inactive: [7] 34.6%
active: [1] -17% | [2] -9.43% | [3] -13.8% | [4] 4.5% | [5] 6.15% | [6] -45.8% | [8] -17.2%

CCOc1c(C#N)c(Nc2ccc(S(N)(=O)=O)cc2)c(C#N)c2nnc(C)n12
inactive: [1] 104% | [2] 97.6% | [3] 108% | [4] 108% | [5] 97.2% | [6] 116% | [7] 106% | [8] 103%

C/C(Cc1ccc(Cl)cc1)=C(/c1ccccc1)c1ccc(OCCN)cc1
inactive: [1] 101% | [2] 95.3% | [3] 95.1% | [4] 102% | [5] 99.9% | [6] 102% | [7] 99% | [8] 103%

CCNC(=NCCCN(C)C)N/C(N)=N/c1nc2ccccc2s1
inactive: [1] 94.7% | [2] 97.1% | [3] 93.8% | [4] 103% | [5] 82.8% | [6] 76.4% | [7] 98.1% | [8] 93.9%

COc1ccc(-c2nc(SCCC(C)C)nc(N/N=C\c3ccc(O)cc3)c2C#N)cc1
inactive: [1] 76.7% | [2] 67.5% | [3] 49.5% | [4] 54.1% | [5] 40.3% | [6] 39.6% | [7] 86.8% | [8] 67%

Cn1nc(Nc2ccccc2)c(C(=O)NN)c1N
inactive: [1] 95.4% | [2] 129% | [3] 105% | [4] 99.8% | [5] 89.7% | [6] 113% | [7] 107% | [8] 99.4%

Nc1nc(N)c2c(n1)NC(c1ccccc1)CC(c1ccc(Nc3nc(NCCO)nc(Nc4ccc(Cl)cc4)n3)cc1)=N2 (configuration not stated)
active: [4] -83.3% | [5] -71.3% | [6] -92.7%
inactive: [1] 62.1% | [2] 79.3% | [3] 41.8% | [7] 68.9% | [8] 47%

C#CCOc1ccc(C(Nc2ccc(OC)cc2)c2nnnn2C2CCCCC2)cc1 (configuration not stated)
inactive: [1] 94.1% | [2] 99.6% | [3] 101% | [4] 98.3% | [5] 91.7% | [6] 88.7% | [7] 101% | [8] 102%

IP(CCCSc1n(Cc2ccc3ccccc3c2)c(-c2ccccc2)c(-c2ccccc2)[n+]1Cc1ccc2ccccc2c1)(c1ccccc1)(c1ccccc1)c1ccccc1
active: [1] 2.62% | [5] 9.71% | [8] 4.9%
inactive: [2] 20% | [3] 14.9% | [4] 45.7% | [6] 14.1% | [7] 24.3%

COc1ccc(Cn2cc3c(c2-c2ccccc2)CCCc2cnoc2-3)cc1[N+](=O)[O-]
active: [3] 1.77%
inactive: [1] 67.7% | [2] 81% | [4] 41.3% | [5] 34.4% | [6] 46.9% | [7] 85.7% | [8] 49.4%

Oc1ccc(CSc2nnc(-c3ccc(Cl)cc3)o2)c2cccnc12
inactive: [1] 18.5% | [2] 27.9% | [3] 22.3% | [4] 17.3% | [5] 12.4% | [6] 20.8% | [7] 29.1% | [8] 18.4%

Cc1cn(-c2cc(NC(=O)c3cncc(C#Cc4cnc5ccc(O[C@H]6CCOC6)nn45)c3)cc(C(F)(F)F)c2)cn1
inactive: [1] 98.2% | [2] 181% | [3] 76.5% | [4] 58.9% | [5] 44.6% | [6] 44.2% | [7] 84.7% | [8] 21.9%

CC(C)(C)n1nnnc1C(Nc1nccs1)c1cc2cccc3ccc4cccc1c4c32 (configuration not stated)
inactive: [1] 73.6% | [2] 100% | [3] 96.2% | [4] 98.8% | [5] 76.3% | [6] 91.7% | [7] 113% | [8] 101%

Clc1ccccc1/C=C/c1nn2c(-c3ccncc3)nnc2s1
inactive: [1] 95% | [2] 107% | [3] 103% | [4] 108% | [5] 66.4% | [6] 96.5% | [7] 101% | [8] 110%

CCCCCCNC(=O)Oc1ccc(/C(=C(/C)c2ccc(Cl)cc2)c2ccc(OCCN3CCCC3)cc2)cc1
active: [4] -30.7% | [5] -41.8% | [6] -43.9%
inactive: [1] 41% | [2] 71.6% | [3] 51.6% | [7] 37.1% | [8] 29.7%
